# Source: PubChem BioAssay AID588335 (The Scripps Research Institute Molecular Screening Center, 2011)
# Hit rate of the full screen: of about 360,000 compounds, about 4,500 (1.2%) were called active. What follows is part of a selection rich in actives, with near analogues and random picks from the rest. Unmarked numbers belong to inactive results. Rule as the data show it: active = inhibition above about 30%; inactive = the rest.
# Assay: GDH-TPI coupling enzyme inhibitors, primary screen, artefact control for M. tuberculosis FBA inhibitor project, biochemical, absorbance, full deck (AID 588335);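 also: 0% = DMSO wells and 100% = wells lacking the enzyme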
# Settings: GDH-TPI coupled enzyme counterscreen, NADH absorbance; at 4.8 µM; stronger effect = higher value
row,Compound,inhibition
1,Cc1ccc(-c2cc(C(=O)N/N=C/C=C/c3ccco3)c3ccccc3n2)cc1C,52.1% (active)
2,Cc1ccc(O)c(CCc2ccccc2)n1,5.82%
3,Cc1nc(-c2ccc(Cl)cc2)sc1C(=O)CBr,22.6%
4,CCN(CC)c1ccc(C(=O)OCC(=O)c2ccco2)cc1,31.4% (active)
5,COc1ccc(CCNC(=S)N2CCN(S(=O)(=O)c3ccc(F)cc3)CC2)cc1,1.03%
6,O=C1N(Cc2ccc3c(c2)OCO3)c2ccccc2C1(O)c1c[nH]c2ccccc12 (stereo not given),7.18%
7,O=C(COC(=O)CCC(=O)c1cccs1)NCc1ccco1,5.96%
8,COc1ccc(NC(=O)NCCN2CCN(c3ccc(C)cc3)CC2)c(Cl)c1,32.2% (active)
9,COc1ccc2c3c(c(=O)oc2c1OCC(=O)C(C)(C)C)CCCC3,-0.64%
10,CC(=O)N1CCc2cc(Br)cc(S(=O)(=O)CCC(=O)Nc3c(C)n(C)n(-c4ccccc4)c3=O)c21,0%
11,O=C(N/N=C/c1cc([N+](=O)[O-])ccc1O)/C(=C\c1cccs1)NC(=O)c1ccccc1,15.7%
12,Cc1cc(NCc2ccco2)n2c(nc3ccccc32)c1C#N,8.76%
13,CC(C)(C)c1ccc(S(=O)(=O)NC(=O)C2(C)CCN2C(=O)CC2CC2)cc1 (stereo not given),0.89%
14,CSc1ccccc1NC(=O)c1cc(Cl)sc1Cl,-10.3%
15,COc1ccccc1C(=O)Nn1c(-c2cccs2)nc2ccccc2c1=O,17.9%
16,COc1cc(OC)c(OC)cc1CN1CCN(C(=O)c2cccc3ccccc23)CC1,0%
17,COc1ccccc1/C=C/C=N/n1c(-c2ccc(Cl)cc2Cl)n[nH]c1=S,34.7% (active)
18,Cc1ccc(C(=O)NNc2ncnc3ccccc23)cc1,43.8% (active)
19,Cc1ccc(C(=O)N/C(=C/c2cccs2)C(=O)N2CCCCC2)cc1,1.16%
20,COc1cc(OC)cc(C(=O)N[C@H](C(=O)Nc2nc3ccccc3[nH]2)C(C)C)c1,12.4%
21,CC1(C(=O)Nc2ccccc2Br)CCN1C(=O)CC1CC1 (stereo not given),-0.89%
22,Cc1ccc(C)c(S(=O)(=O)N(C)c2ccc(OC(=O)C3CCN(C(=O)c4ccc(F)cc4)CC3)cc2)c1,-2.88%

row,Compound,inhibition
1,COc1ccc([C@H]2CC(=O)C=C(/C=C/c3ccccc3)C2)cc1,37.2% (active)
2,Cc1ccc(C(=O)Nc2ccn(C)n2)cc1,-9.27%
3,CC(=O)c1cnc(-c2ccccc2)s1,10.1%
4,COc1ccc(CN(C)C(=O)c2cc(-c3ccc(C)cc3C)nc3ccccc23)c(OC)c1OC,0%
5,O=C(CC1SC(N2CCOCC2)=NC1=O)Nc1ccccc1F (stereo not given),10.5%
6,COc1ccc(Cl)cc1C=CC=NNC(=O)c1ccncc1,50% (active)
7,CNC(=O)c1csc(Cc2c(Cl)sc3ccc(Cl)cc23)n1,-5.66%
8,COc1ccc(CN2CCCCC2C)cc1OC (stereo not given),7.17%
9,COc1ccccc1CCNC(=O)CN1C(=O)NC2(CCCC2)C1=O,7.91%
10,CC1Cc2ccccc2N1C(=O)c1cc2sccc2n1Cc1ccccc1 (stereo not given),-0.44%
11,C=CCc1cccc2cc(C(=O)OCC)c(=O)oc12,10.2%
12,Cc1cccc(C)c1-n1c(C)cc(/C=C2\C(=O)NN(c3ccccc3)C2=O)c1C,33% (active)
13,CN1CCC(=NNC(=O)CN(c2cccc(Cl)c2)S(C)(=O)=O)CC1,3.59%
14,OC(c1ccccc1)c1nc(-c2cnc3ccccc3c2)cs1 (stereo not given),-3.54%
15,CCN(C(=O)COC(=O)c1cc(S(=O)(=O)N2CCc3ccccc32)ccc1OC)C1CCS(=O)(=O)C1 (stereo not given),-2.55%
16,CCOC(=O)c1ccn(-c2nc(-c3ccco3)cc(C(F)(F)F)n2)n1,35.1% (active)
17,CCOC(=O)C=Cc1ccc(C(=O)OCC)[nH]1,46.3% (active)
18,COc1ccc(/C=C2\SC(=N)N(c3ccc(F)cc3)C2=O)cc1,4.31%
19,O=C(Cn1nnc(-c2ccccc2)n1)N/N=C/c1ccc(-c2ccc(Cl)cc2)o1,11.2%
20,CN1CCN(C(=O)CCc2ncc(C(F)(F)F)cc2Cl)CC1,-4.79%
21,COc1ccccc1-c1cnn2c(N3CCOCC3)cc(C)nc12,8.82%
22,Cc1ccc(N2CCN(S(=O)(=O)N(C)C)CC2)cc1Cl,8.64%

row,Compound,inhibition
1,COc1cc(OC)cc(C(=O)Nc2ccc(-c3nc4ccccc4o3)c(O)c2)c1,31.5% (active)
2,O=C(CNS(=O)(=O)c1ccc2c(c1)OCCCO2)N1CCN(c2ccc(F)cc2)CC1,6.99%
3,CC(C)(C)c1nnc2sc(SCC(O)=C(C#N)c3nc4ccccc4[nH]3)nn2c1=O,9.05%
4,COc1ccc(OC)c(/C=N/NC(=O)c2ccc[n+](CC(=O)c3ccccc3)c2)c1,11.2%
5,Cc1cc(/C=C2/SC(=O)N(CC(=O)N3CCCC3)C2=O)ccc1N1CCOCC1,1.85%
6,C[C@@H]1CN([C@H](C)CO)C(=O)c2cc(Br)cnc2O[C@@H]1CN(C)Cc1cncnc1,13.4%
7,C=CCN(c1ccc(C(=O)Nc2cc(C)cc(C)c2)cc1)S(C)(=O)=O,4.51%
8,CC(C(=O)Nc1ccc(F)c(F)c1F)N1CCCCCC1 (stereo not given),-6.72%
9,COc1cc(C(=O)N2CCN(S(=O)(=O)c3ccc(C(C)C)cc3)CC2)ccc1OCC(=O)N1CCOCC1,-5.56%
10,COc1ccc(/C=C/C(=O)Nc2ccc(C34CC5CC(CC(O)(C5)C3)C4)cc2)cc1OC,31% (active)
11,Cc1ccc(C(=O)/C=C/Nc2ccc(S(=O)(=O)Nc3onc(C)c3C)cc2)cc1,21.6%
12,Cc1ccc(OCCCC(=O)Nc2ccc(N3CCOCC3)cc2)cc1,-5.32%
13,CN(C)S(=O)(=O)c1cccc(NC(=O)COc2ccc3ccccc3c2)c1,0.32%
14,COc1cc(/C=N/NC(=O)c2cc(-c3ccccc3C)nc3ccccc23)cc(OC)c1O,76.5% (active)
15,CCOc1cc2c(Cl)ncnc2c(OCC)c1OCC,2.46%
16,COCCN(CCOC)c1nc(N)c2c(N)nc3c(c2c1C#N)CC(=O)N3Cc1ccc(Cl)cc1,13.7%
17,C=CCNC(=S)/N=c1/ccccn1Cc1ccccc1,33.6% (active)
18,COCCNC(=S)N(CCc1c(C)[nH]c2ccc(C)cc12)Cc1cccnc1,0%
19,Cc1ccc(C(=O)Nc2c(C#N)c(C)c(C)n2Cc2ccccc2)cc1,-3.02%
20,CCOc1cc(C)ccc1OCc1nnc(SCC(=O)Nc2cccc(C(=O)O)c2)n1-c1ccccc1,5.71%
21,O=C(CN1CCN(S(=O)(=O)c2cc(Cl)ccc2Cl)CC1)c1ccc(O)c(O)c1,18.1%
